Neddylation inh: cullin neddylation inhibition; P61081+Q13564; TR-FRET cullin neddylation, biochemical; inhibition, % at 25 µM; actives 0.58% (n = 360,000); AID 651699; in the data active means inhibition above about 36%
A3A deaminase: human APOBEC3A DNA deaminase inhibition. P31941. actives 0.41% (n = 330,000). inhibition, % at 20 µM. recombinant A3A, FAM/TAMRA ssDNA deamination fluorescence;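 active means at least 40% inhibition at 20 µM here, with at most 30% in a related deaminase screen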;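 further: plate controls were A3A with DMSO for no effect and wells lacking A3A enzyme for full effect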
Target sequence (P31941 whole entry, looked up): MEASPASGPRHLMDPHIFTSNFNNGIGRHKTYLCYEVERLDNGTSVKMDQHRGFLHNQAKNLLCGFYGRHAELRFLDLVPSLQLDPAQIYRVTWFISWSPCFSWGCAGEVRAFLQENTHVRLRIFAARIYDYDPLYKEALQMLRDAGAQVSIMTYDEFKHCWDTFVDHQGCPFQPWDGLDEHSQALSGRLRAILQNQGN
GC-B act: GC-B (human) receptor activation; AID 1920062; HEK293-GC-B cells, CNP EC30, cGMP TR-FRET; 0% at EC30 CNP, 100% saturating CNP; P20594; actives 0.11% (n = 370,000); activation, % at 10 µM;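 active means activation at 10 µM reaching about 35% in either raw or pattern-adjusted values, limit read from the data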
APOBEC3G inh: inhibitors of human APOBEC3G DNA deaminase | Q9HC16 | recombinant A3G, ssDNA deamination FAM/TAMRA fluorescence | inhibition, % at 20 µM | actives 0.28% (n = 330,000) | AID 493012;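 active means inhibition of at least 40% at 20 µM, with no more than 30% in the related APOBEC3A deaminase screen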;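 further: plate controls were DMSO wells with A3G for no effect and wells lacking A3G enzyme for full effect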
Target sequence (Q9HC16 whole entry, looked up): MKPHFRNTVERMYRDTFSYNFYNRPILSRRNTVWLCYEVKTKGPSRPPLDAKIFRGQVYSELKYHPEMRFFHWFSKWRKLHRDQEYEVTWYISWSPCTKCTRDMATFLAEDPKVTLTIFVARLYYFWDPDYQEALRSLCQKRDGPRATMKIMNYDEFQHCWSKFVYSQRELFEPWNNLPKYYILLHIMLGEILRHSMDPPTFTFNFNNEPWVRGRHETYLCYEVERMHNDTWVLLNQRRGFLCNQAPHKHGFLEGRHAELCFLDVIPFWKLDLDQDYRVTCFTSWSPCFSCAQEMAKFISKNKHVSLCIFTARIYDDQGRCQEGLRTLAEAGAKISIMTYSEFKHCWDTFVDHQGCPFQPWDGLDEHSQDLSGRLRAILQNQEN
NPR1 activator: GC-A (human) enzyme activation; P16066; HEK293 GC-A cells, cGMP TR-FRET, EC30 ANP; 0% at EC30 ANP, 100% saturating ANP; activation, % at 10 µM; actives 0.14% (n = 370,000); AID 1671463; in the data active means activation above about 40%
PfG6PD inh: PfG6PD (Plasmodium falciparum) enzyme inhibition; PfGluPho enzyme, NADPH resazurin-diaphorase fluorescence; inhibition, % at 20 µM; actives 0.78% (n = 350,000); AID 504690;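 active means inhibition reaching at least a set limit at 20 µM in the primary screen, cut at about 59% in these data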;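 further: 0% = DMSO wells with substrate and 100% = DMSO wells lacking glucose-6-phosphate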
PfGluPho conf: PfG6PD inhibition, single-dose confirmed; shares compounds with PfG6PD inh; recombinant PfGluPho, NADPH-diaphorase-resazurin fluorescence; inhibition, % at 20 µM; actives 34% (n = 2,400); AID 504753;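 active means inhibition of at least 50% at 20 µM in any single replicate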;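 further: 0% = DMSO with substrate and 100% = DMSO lacking glucose-6-phosphate substrate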
Diaphorase 10uM: inhibits diaphorase or oxidizes, flagging false PfG6PD hits | shares compounds with PfG6PD inh | diaphorase-coupled resazurin reduction, fluorescence, NADPH 10 uM | inhibition, % at 20 µM | actives 39% (n = 820) | AID 504862;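 active means average inhibition reaching 50% or more with the compound at 20 µM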;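 further: resorufin red fluorescence formed as diaphorase reduces resazurin using NADPH; 0% = DMSO with enzyme and 100% = DMSO without enzyme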
Diaphorase 30uM: inhibits diaphorase or oxidizes, flagging false PfG6PD hits; shares compounds with PfG6PD inh; Diaphorase/resazurin coupled assay, resorufin fluorescence, 30 uM NADPH; inhibition, % at 20 µM; actives 29% (n = 820); AID 504863;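 active means inhibition averaging 50% or more, tested at 20 µM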;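 further: 0% = DMSO with enzyme and 100% = DMSO wells lacking diaphorase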
* = called active by the depositor; x = not tested or not shown. In the library only some 2% were active in any assay of this set; here they are far more common.

SMILES	Neddylation inh	A3A deaminase	GC-B act	APOBEC3G inh	NPR1 activator	PfG6PD inh	PfGluPho conf	others
Cc1nc(NS(=O)(=O)c2ccccc2)sc1C(=O)N/N=C/c1ccccc1	17	-1	-3	-5	2	74*	43
CC1=NOC(=O)/C1=C\c1ccc(-c2ccccc2Br)o1	-14	x	3	x	23	95*	51*	Diaphorase 10uM=-5;Diaphorase 30uM=-2
Cc1cc(-n2c(C)cc(C(=O)CSc3ccccn3)c2C)no1	6	-4	8	-6	0	67*	23
Cc1ccc(/C=C/C(=O)OCC(=O)NCc2cccs2)o1	-16	-3	7	-6	-2	61*	6
Cc1ccc(-n2c(SCC(=O)O)nc3c(sc(=S)n3-c3ccc(C)c(C)c3)c2=O)cc1	-20	-3	5	-4	2	75*	31
COc1ccc(C2C3=C(CC(C)(C)CC3=O)Nc3cc4c(cc32)OCO4)cc1 (configuration not stated)	x	2	4	2	7	-3	x
O=C(/C=C/c1ccc(O)cc1)c1ccc(NC2=C(N3CCCCC3)C(=O)c3ccccc3C2=O)cc1	13	-2	1	-2	3	71*	19
Cc1ccc(S(=O)(=O)Oc2cccc(/C=N/n3cnnc3)c2)cc1	2	0	-4	-3	-3	77*	37
O=S(=O)(c1cccs1)N1CCCc2nc(-c3ccc(F)cc3)ccc21	x	x	4	x	4	x	x
O=C1/C(=C/Nc2ccc3c(c2)OCO3)CCc2ccccc21	-1	-4	-12	6	7	88*	41
O=C(CSc1nc2cc(Cl)ccc2s1)c1ccco1	1	-1	2	-3	2	113*	56*	Diaphorase 10uM=45;Diaphorase 30uM=29
O=C1OC(c2ccc(Cl)cc2)=N/C1=C\C=C\c1ccco1	17	18	-3	-1	7	4	x
C(=N\NC1=Nc2cccc3cccc1c23)/c1ccccn1	-40	x	-3	x	-7	65*	14
O=c1c2ccccc2sn1-c1ccc(Cl)cc1	-20	x	11	x	6	126*	106*	Diaphorase 10uM=-5;Diaphorase 30uM=16
Cc1ccc2nc(-c3ccc(NC(=S)NC4CC(C)(C)NC(C)(C)C4)cc3)sc2c1	-326	-2	-3	-10	-2	93*	111*	Diaphorase 10uM=-16;Diaphorase 30uM=-1
CC1CCc2nc3sc4c(c3c(N)c2C1)CCCC4 (configuration not stated)	-50	0	6	-3	6	91*	41
O=C1c2ccccc2C(Nc2ccc3c(c2)OCO3)N1Cc1ccc2c(c1)OCO2 (configuration not stated)	-10	-1	-5	20	59*	60*	44
N#Cc1cc(-c2ccccc2)nn1-c1ccccc1	-3	0	0	24	1	80*	34
COc1ccc(S(=O)(=O)Nc2ccc3c(c2)OCO3)cc1	0	1	-1	-4	-8	4	x
C=CCn1c(SCC(=O)C(C)(C)C)nnc1-c1ccc(Cl)cc1	x	x	0	x	0	x	x
COC(=O)[C@]12C[C@H](CC(=O)N3CCCCC3)C(=O)N(Cc3ccccc3)C1=C[C@H](C(C)(C)C)O[C@@H]2C	x	x	-7	x	-6	x	x
COC(=O)C1CN(Cc2ccc(OC)cc2)CCS(=O)(=O)N1Cc1ccc(C(F)(F)F)cc1 (configuration not stated)	x	x	1	x	-4	x	x
COc1ccc(Cl)cc1NC(=O)CN(C(=O)c1ccco1)C1CCCCC1	-5	-5	-5	-6	-16	63*	31
O=C(COC(=O)c1ccc(F)c(S(=O)(=O)N2CCOCC2)c1)NC1CC1	13	1	-10	6	0	9	x
COC(=O)c1[nH]c2cc(C)ccc2c1NC(=O)CN1CCOCC1	15	0	-4	-3	3	29	x
SMILES	Neddylation inh	A3A deaminase	GC-B act	APOBEC3G inh	NPR1 activator	PfG6PD inh	PfGluPho conf	others
CC(C)c1ccc(NC(=O)C(c2ccc3c(c2)OCO3)N2CCCCC2)cc1 (configuration not stated)	2	-4	0	-7	1	45	x
C=CCOC(=O)N[C@H](c1ccc2ccccc2c1)[C@H](C)/C=C/CC(=O)OC	x	x	-12	x	-2	x	x
Nc1ccccc1Nc1ccc([N+](=O)[O-])cc1[N+](=O)[O-]	-33	0	2	-3	-1	17	x
O=S(=O)(Nc1ccccc1N1CCOCC1)c1ccc(Cl)cc1	-8	-3	x	-7	x	70*	42
COc1ccc(N2CCN(C(=O)CCCC(=O)c3ccccc3)CC2)cc1	0	-5	6	-5	2	6	x
COc1ccc(CN2C(C(=O)NC3CCCC3)CSCCS2(=O)=O)cc1 (configuration not stated)	x	x	-3	x	2	x	x
Cc1cccc(NC(=S)NCCc2ccccc2)n1	6	-3	7	-9	6	70*	24
Oc1cccc2c(NC(=S)Nc3ccc(OC(F)F)cc3)cccc12	-17	-1	-1	2	0	62*	-17
COC(=O)[C@]12C[C@H](CC(=O)N3CCN(C(=O)c4ccco4)CC3)C(=O)N(CCc3ccc(OC)c(OC)c3)C1=C[C@H](C(C)(C)C)O[C@@H]2C	x	x	-6	x	2	x	x
COc1ccc(-c2cc(-c3n[nH]c(=S)n3-c3cc(OC)ccc3OC)[nH]n2)cc1	-16	-3	-11	-1	-8	59	23
Cc1cccc(-c2cccc3c4c([nH]c23)[C@@H]2C[C@H](N(C)C(=O)c3ccco3)[C@H]([C@H](C)O)CN2CC4)c1	x	x	5	x	1	x	x
COC(=O)C1CN(C2CCCC2)CCS(=O)(=O)N1Cc1ccc(F)cc1 (configuration not stated)	x	x	1	x	5	x	x
CN(C)c1ccc(N=Cc2nc(-c3ccccc3)oc2O)cc1	-46	-3	-1	-8	-1	31	x
COc1ccc(NC(=O)c2ccc(NC(=O)CN3CCN(c4ccc(O)cc4)CC3)cc2)cc1	-5	x	0	x	-3	75*	36
Cc1nn(-c2ccccc2)c2c1C(c1ccc(Br)s1)C(C#N)=C(N)O2 (configuration not stated)	-8	x	x	x	x	-7	x
CN(CCO)c1cccc2c1S(=O)(=O)N(Cc1cn(Cc3cccc(F)c3)nn1)Cc1ccccc1O2	x	x	-1	x	1	x	x

Screening results as filed in PubChem.
